Test [1] in a line: yeast TOR pathway RPL19A-GFP modulators, primary screen, cell-based, S. cerevisiae, multiplex flow cytometry (AID 1862; in the data active = percent of DMSO control GFP below about 86%;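 note: lower values mimic rapamycin by blocking the RPL19A rise seen in DMSO cells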). As to conditions: S. cerevisiae RPL19A-GFP strain, flow cytometry fluorescence, 3 h; at 10 µM; stronger effect = lower value.
A short description of test [2]: modulators of MEP2-GFP levels in yeast, primary screen, S. cerevisiae, multiplex flow cytometry (AID 1867;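 active = GFP response, as percent of the DMSO control, above the screen-wide mean plus 3 SD, about 139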;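 note: median GFP channel fluorescence of barcode-gated MEP2-GFP cells measured by flow cytometry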). As to conditions: S. cerevisiae MEP2-GFP strain, 3 h, at 10 µM, stronger effect = higher value. On the technique in general: In flow cytometry, cells or beads pass a laser one at a time.
Test [3] can be described thus: modulators of CIT2-GFP expression in yeast, primary screen, S. cerevisiae, GFP fusion, multiplex flow cytometry (AID 1870;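 active = percent response above a set limit, the screen-wide mean plus 3 SD, cut at about 130% in these data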;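 note: barcoded CIT2-GFP strain pooled with four other GFP strains with rapamycin as positive control; median GFP fluorescence per well over plate mean of DMSO wells so 100% = DMSO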). As to conditions: 3 h, at 10 µM, stronger effect = higher value.
Test [4] in a line: modulators of LAP4-GFP expression in yeast, primary screen, S. cerevisiae, multiplex flow cytometry (AID 1873;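 active = GFP signal, as percent of the solvent control, above the screen mean plus 3 SD, about 149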). As to conditions: 3 h, at 10 µM, stronger effect = higher value.
Test [5] is described as follows: modulators of AGP1-GFP expression in yeast TOR pathway, primary screen, cell-based, multiplex flow cytometry, S. cerevisiae (AID 1887;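 active = GFP signal above the screen-wide mean plus 3 SD, that is over about 124.5% of the solvent control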;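 note: AGP1-GFP fusion strain of S. cerevisiae within a five-strain barcoded multiplex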). As to conditions: 3 h, at 10 µM, stronger effect = higher value.
Test [6] in a line: inhibitors of CD8+ T cell-vesicle binding, pilot screen, LFA-1/ICAM-1 modulator project, MLPCN validation set, flow cytometry (AID 2523;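 active = response below a set limit, under 55% cells CD8-positive and vesicle-bound, and CD8 cells' 90th-percentile brightness under 279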;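 for vesicle binding response: mean PE anti-B7-1 fluorescence of CD8+ cells relative to row control; 100% = QL9-loaded vesicles with DMSO vehicle in the same plate row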). As to conditions: 2C mouse CD8+ T cells, at 7 µM, stronger effect = lower value; double positive events: measured here: CD8+/vesicle+ event percentage.
Test [7] concerns the target Integrin beta-1 (Homo sapiens) + Integrin alpha-4 (Homo sapiens) (UniProt P13612+P05556). The test is described as follows: inhibition of HUTS-21 binding to VLA-4, pilot screen, VLA-4 allosteric modulator project, U937 cells, HUTS-21 mAb, flow cytometry, validation set (AID 2674;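 active = inhibition above 50%, about 3 SD of the validation set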;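 note: antibody binding induced by the VLA-4 ligand LDV present at three times its Kd; 0% = LDV ligand with antibody and no compound and 100% = antibody without LDV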). As to conditions: HUTS-21 LIBS mAb binding, at 6.7 µM, stronger effect = higher value.
Test [8] can be described thus: superoxide lowering in aged yeast cells, pilot screen, validation compound set (AID 2706;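 active = superoxide response below 65% of plate, a cut near 3 SD across the whole screen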;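 note: yeast exposed to compound for one week at 30 degrees C before staining; 100% = mean of all compound wells on the same plate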). As to conditions: S. cerevisiae aging, superoxide DHE fluorescence; at 10 µM; stronger effect = lower value.
Test [9] deals with Beta-adrenergic receptor kinase 1 (Homo sapiens) (UniProt P25098). As to the kind of experiment: GRK2 binders displacing RNA aptamer, biochemical, validation, human GRK2, bead flow cytometry (AID 488806;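 active = aptamer binding inhibition above 30%, about 3 SD of noise from non-fluorescent compounds; inactive = inhibition at or below 30%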). As to conditions: bead-bound GRK2, FAM-aptamer displacement, at 10 µM, stronger effect = higher value.
The target in test [10] is Beta-2 adrenergic receptor (Homo sapiens) (UniProt P07550). The test is described as follows: beta2AR agonists driving receptor internalization, pilot screen, cell-based, FAP fluorogen, flow cytometry, validation set (AID 504459;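 active = percent response above 42, roughly 3 SD of non-fluorescent test compounds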;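 note: agonist-driven loss of surface beta2AR via internalization measured by FAP dye flow cytometry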). As to conditions: Am2.2-beta2AR cells, FAP surface receptor flow cytometry; at 10 µM; stronger effect = higher value.
Test [11] has as its target AP-2 complex subunit beta (Homo sapiens) (UniProt P63010). As to the kind of experiment: inhibitors of arrestin peptide binding to AP2, pilot screen, biochemical, validation set, GST-AP2 beads, flow cytometry (AID 504541;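 active = inhibition above 54%, about 3 SD of non-fluorescent compounds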;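 note: AP2 carries R879A mutation and is captured from E. coli lysate; bead-bound FITC arrestin peptide fluorescence measuring arrestin peptide binding to AP2; 0% = DMSO wells and 100% = excess unlabeled arrestin peptide control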). As to conditions: FITC arrestin peptide, at 10 µM, stronger effect = higher value.
A short description of test [12]: yeast V-ATPase proton transport modulators, S. cerevisiae, pHLuorin, HTS validation (AID 504600; in the data active = response above about 15%;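 note: plate controls were DMSO for no effect and reference compound for full effect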). As to conditions: S. cerevisiae pHLuorin cytosolic pH, at 10 µM, stronger effect = higher value.
The test system of test [13] is anti-desmoglein-3 scFv antibody binding to human DSG3. The test is described as follows: inhibitors of anti-DSG3 scFv binding to DSG3, pilot screen, biochemical, validation compound set, bead-based, flow cytometry (AID 588368;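 active = binding below the plate cutoff, the plate median minus 3 SD, with a reading above zero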;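 note: signal is the median channel fluorescence of bead-bound GFP antibody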). As to conditions: Protein G beads, DSG3-Fc, scFv-GFP binding, at 10 µM, stronger effect = lower value.
For test [14], the system named is Botulinum neurotoxin type F light chain protease (Clostridium botulinum). As to the kind of experiment: Botulinum neurotoxin type F light chain protease inhibition, multiplex microsphere flow cytometry, validation set (AID 588459). As to conditions: multiplex microsphere protease substrate cleavage assay, at 10 µM, stronger effect = higher value.
Test [15] addresses Botulinum neurotoxin type A (Clostridium botulinum) (UniProt P0DPI0). The test is described as follows: BoNT/A light chain protease inhibitors, biochemical, multiplex microsphere flow cytometry, validation set (AID 588460). As to conditions: at 10 µM, stronger effect = higher value.
Test [16] has as its target Lethal factor (Bacillus anthracis) (UniProt P15917). The test is described as follows: Lethal factor protease inhibitors, Bacillus anthracis, multiplex microsphere cleavage assay, validation set (AID 588461). As to conditions: flow cytometry, at 10 µM, stronger effect = higher value.
A short description of test [17]: inhibitors of fungal efflux pumps CDR1, CDR2, MDR1, pilot screen, validation compound set, multiplex, phenotypic (AID 588506;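 active = efflux inhibition above 0.42, the validation set average plus 4 SD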;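 note: Nile Red retained in cells so higher fluorescence means more efflux inhibition; 0 = negative control wells and 1 = enniatin B 25 µM full block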). As to conditions: S. cerevisiae pump-expressing triplex, Nile Red efflux flow cytometry; at 10 µM; stronger effect = higher value.
Test [18] has as its target ATP-binding cassette sub-family B member 6 (Homo sapiens) (UniProt Q9NP58). As to the kind of experiment: ABCB6 transporter inhibitors, pilot screen, K562-ABCB6 cells, flow cytometry, validation set (AID 588550;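 active = inhibition above the screen-wide mean plus 3 SD, about 51%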;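 note: 0% = DMSO wells and 100% = benzethonium chloride 70 µM positive control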). As to conditions: K562-ABCB6 porphyrin accumulation, 1 h, at 10 µM, stronger effect = higher value.
The nature of test [19]: promoters of myeloid differentiation in arrested cells, primary screen, cell-based, GFP/MAC1 double positive, flow cytometry, validation set (AID 588685;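 active = differentiation response of at least 50%, scaled between solvent and reference control, from cells with both markers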;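 note: compound exposure lasts four days before antibody staining and flow analysis; 0% = DMSO wells and 100% = 5 µM fulvestrant positive control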). As to conditions: ER-HoxA9 marrow cells, stronger effect = higher value.

Molecules are shown by their SMILES. Inconclusive results are not listed. Active and inactive are the calls of the source. Unless noted, the rule behind the calls is not given here.

A word on the inhibition: it is the relative decrease from the control value, in per cent. As for `CCOc1ccc(N2C(=O)NC(=O)/C(=C\c3cc(OC)c(OC)cc3[N+](=O)[O-])C2=O)cc1`, the percent of DMSO control GFP in test [1] was 102% (inactive). Moreover, the GFP response vs DMSO was 97.7% (inactive) in test [2] and 89.3% (inactive) in test [4]. Further, in test [3], the percent response of DMSO control is 109% (inactive). Further, the GFP response, % of DMSO in test [5] was 103% (inactive). Besides, the double positive events in test [6] turned out to be 60.3%. Also, the vesicle binding response in [6] was 144% (inactive). Further, the inhibition was -7.79% (inactive) in [7]; 7.81% (inactive) in test [11]; -3.1% (inactive) in test [14]; -0.2% (inactive) in test [15]; 4.2% (inactive) in test [16]; -11% (inactive) in test [18]. For the same compound, the superoxide response (% of plate) in [8] was 107% (inactive). In addition, the aptamer binding inhibition in test [9] was 0% (inactive). The response in test [10] is 7.81% (inactive); in [12], -4.04% (inactive). In [13], the binding (% of control) was 97.9% (inactive). The efflux inhibition (fraction of control) in test [17] is -0.15 (inactive). Further, in test [19], the differentiation response is 17.4% (inactive).

`C[N+](C)(C)Cc1ccccc1`: the percent of DMSO control GFP in test [1] is 103% (inactive). In addition, the GFP response vs DMSO was 105% (inactive) in [2] and 109% (inactive) in [4]. Further, in test [3], the percent response of DMSO control was 106% (inactive). In addition, the GFP response, % of DMSO in test [5] is 110% (inactive). Also, the double positive events in [6] was determined as 64.9%. In addition, in test [6], the vesicle binding response is 147% (inactive). In addition, the inhibition in test [7] was -14.5% (inactive); in test [11], 3.88% (inactive); in test [14], 1.5% (inactive); in [15], 0.6% (inactive); in test [16] it was 4.6% (inactive); in test [18] it was 1% (inactive). The superoxide response (% of plate) in test [8] is 89.2% (inactive). Further, the aptamer binding inhibition in test [9] is -1% (inactive). For the same compound, the response is -3.98% (inactive) in test [10] and -0.83% (inactive) in [12]. The binding (% of control) in [13] is 103% (inactive). Also, in [17], the efflux inhibition (fraction of control) is 0.245 (inactive). In test [19], the differentiation response was -14.8% (inactive).

On to `CN1C2CCC1CC(OC(=O)CCN1CCCC1)C2` (stereo not given), for which the percent of DMSO control GFP in test [1] is 105% (inactive). Moreover, the GFP response vs DMSO in [2] is 105% (inactive); in [4] it was 115% (inactive). In addition, in test [3], the percent response of DMSO control is 107% (inactive). Further, in test [5], the GFP response, % of DMSO is 113% (inactive). This compound also came in with a double positive events in test [6] of 61.6%. Further, the vesicle binding response in test [6] is 194% (inactive). Also, the inhibition was 8.25% (inactive) in [7]; 33.9% (inactive) in [11]; 3.2% (inactive) in test [14]; 1.3% (inactive) in test [15]; 1.5% (inactive) in test [16]; 0% (inactive) in test [18]. In [8], the superoxide response (% of plate) is 98.4% (inactive). The aptamer binding inhibition in [9] is 4% (inactive). Further, the response in test [10] is -8.97% (inactive); in test [12] it was -1.35% (inactive). In addition, in test [13], the binding (% of control) is 107% (inactive). In addition, in [17], the efflux inhibition (fraction of control) was 0.08 (inactive). Moreover, the differentiation response in [19] was -0.06% (inactive).

For `CC(C)NC(C)C(=O)c1ccc2ccccc2c1` (stereo not given), the percent of DMSO control GFP in test [1] was 104% (inactive). The GFP response vs DMSO in test [2] was 99.6% (inactive); in test [4] it was 113% (inactive). In addition, the percent response of DMSO control in [3] was 98.6% (inactive). In addition, the GFP response, % of DMSO in [5] was 107% (inactive). The compound also gave a double positive events in [6] of 63.7%. The vesicle binding response in test [6] was 278% (inactive). Further, the inhibition in [7] is -0.43% (inactive); in [11], -7.53% (inactive); in [14], 1.8% (inactive); in test [15], 2% (inactive); in [16], 1.1% (inactive); in test [18] it was 106% (active). The superoxide response (% of plate) in [8] was 121% (inactive). The aptamer binding inhibition in [9] is 1% (inactive). Also, the response in test [10] is 14.8% (inactive); in [12] it was 3.67% (inactive). Further, in test [13], the binding (% of control) was 98.4% (inactive). Also, the efflux inhibition (fraction of control) in test [17] was -0.28 (inactive). For the same compound, the differentiation response in test [19] is 108% (active).

(Values after PubChem BioAssay.)
